Data taken from the supplement of paper PMC3334620.
The full ranking holds about 33,000 sequences; the median of “E-score (-0.5 to 0.5)” is about -0.035, and the highest 2% start at about 0.34. The sample holds the highest values, similar sequences and a random draw of the others, so the mix is not that of the screen.

The sequences below were run against T1, Mot3 (UniProt P54785) (assay: PBM E-score (8-mer binding enrichment) (E-score (-0.5 to 0.5)); higher = stronger / more preferred TF binding). Details: protein concentration: 200 nM; construct: GST-full length.
T1 sequence: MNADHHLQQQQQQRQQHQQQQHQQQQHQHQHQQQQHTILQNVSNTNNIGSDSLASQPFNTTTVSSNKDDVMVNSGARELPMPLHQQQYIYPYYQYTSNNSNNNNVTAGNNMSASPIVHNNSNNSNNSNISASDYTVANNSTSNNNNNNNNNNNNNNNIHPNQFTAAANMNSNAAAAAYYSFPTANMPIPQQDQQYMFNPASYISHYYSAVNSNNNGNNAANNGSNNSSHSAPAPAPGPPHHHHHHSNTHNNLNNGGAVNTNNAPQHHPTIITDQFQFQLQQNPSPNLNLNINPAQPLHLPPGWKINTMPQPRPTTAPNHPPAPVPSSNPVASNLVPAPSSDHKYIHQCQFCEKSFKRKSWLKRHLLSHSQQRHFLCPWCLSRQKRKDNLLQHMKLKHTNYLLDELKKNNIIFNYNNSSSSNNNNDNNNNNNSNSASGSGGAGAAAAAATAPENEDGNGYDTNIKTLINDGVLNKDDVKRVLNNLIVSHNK
How it was run: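 Using PURExpress in vitro transcription/translation, GST-tagged yeast transcription factors were made in full-length or DNA-binding-domain form. These were applied at about 100-200 nM to double-stranded universal all-10-mer Agilent arrays, and bound protein was detected with fluorescent anti-GST. Scans were normalised with masliner before the Universal PBM Analysis Suite assigned E-scores to ungapped eight-base words pooled with their reverse complements.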

Sequence | PBM E-score
CGAAGGTC | -0.313
CAGAACCC | -0.0803
CTACACTA | 0.135
ATTACAGG | 0.359
ACTTTCCC | 0.0581
CACAGGTA | 0.352
CTGTGTAC | 0.294
GCCTGTAC | 0.338
AATAACAG | 0.254
GCCAAAGA | -0.0826
GGCGTTAA | 0.149
CGTTTGAG | -0.0011
ACCATTAA | 0.0184
AGCGTTTC | 0.127
ACCTGAAG | -0.135
CCAACTAA | 0.0699
CCAAGGCC | -0.14
CAAGTCGA | -0.156
CGTCTGTA | 0.135
ATCAACAT | 0.339
ACGAGAAC | 0.0296
ACACTGGC | 0.00843

Sequence | PBM E-score
AAGTGCCA | 0.0649
AGGAAAGA | 0.282
ATGTAGGA | 0.158
TACATAGA | 0.357
GATGCCTA | 0.439
GACAGGAC | -0.231
AGAGGGCC | -0.371
GCATGTAA | 0.41
CGCACGTA | 0.154
ACAAATCT | 0.103
CATGTTGA | 0.401
AAATAGCG | 0.11
ATTCTCTC | -0.103
AAAGCGTG | 0.0569
AGGCACCC | 0.491
ACACGTTC | 0.303
ACGGTGCA | 0.184
GATCTCTA | -0.137
AGAAAAAT | 0.133
CCCGTGGA | -0.314
AATGTAGG | 0.191
GAGAAGGC | 0.258

Sequence | PBM E-score
GCATTACA | 0.35
GCCAGGAA | 0.124
CGGTCTAC | -0.0115
ATAGGCTC | 0.207
CGTTCCTA | 0.455
GAGAGGCA | 0.239
GTACATGA | 0.328
AACGACCG | -0.163
TAACACGA | 0.402
ATTTCCAG | 0.0581
ATCTCTTG | -0.0945
GGGAGGCA | 0.364
CGGAAATA | -0.206
AAGGCAAT | 0.479
AATACCCC | -0.248
GATGCTAC | -0.122
AAGAACCT | 0.191
AGTGTTAG | 0.0278
AGCTATGC | -0.0718
ATATGACG | 0.0195
GTATCGTA | 0.197
ACAATACC | 0.172

Sequence | PBM E-score
ACAGGCGT | 0.172
GATTACAC | 0.419
ATCTGAAA | -0.0689
GGGAACGA | -0.122
ACTTAAGG | 0.157
AAGGCTCG | 0.235
AGTGTAGA | 0.151
CGGTACAC | 0.00913
ATGGGGAG | -0.135
AGGCAAAA | 0.467
AGGTCGAG | -0.141
ACCCATAA | -0.196
CAGGTTCG | -0.00261
ACTACGTG | 0.0857
CATGTAAC | 0.382
GCCTACAC | 0.344
CGTAGGTA | 0.285
GCCGTGAA | -0.128
ACGGCCTA | -0.0205
TCAACCAA | 0.0249
CTTAGAAA | 0.11
GAAGGGTA | 0.0495

Sequence | PBM E-score
ATATTGGA | 0.0164
ACTATGTG | 0.0709
CTCGTGGA | -0.234
CGTTGGCA | 0.00506
CAGGCATA | 0.319
AAGGTACC | 0.419
CGATGGGA | -0.272
GGGGCACA | -0.202
GCGTTACC | 0.0266
AGGATACT | -0.12
TATAGGCA | 0.482
ATGTAATG | 0.395
ACCAGTAA | 0.016
AACTTCGC | -0.0198
AATCTACT | -0.0291
GCTATGCA | -0.154
ATAGGTGA | -0.0643
CCCATGTC | 0.0657
ATCCACCC | -0.246
AGGAACGA | 0.44
AACAGAAG | 0.0357
